Screen size: about 1,000 compounds; about 260 (26%) were called active. Not all results are given here. Unmarked numbers belong to inactive results. Rule as the data show it: active = inhibition above about 21%; inactive = the rest.
Target: E3 ubiquitin-protein ligase UHRF1 (Homo sapiens) (UniProt Q96T88)
Test: UHRF1 methylated DNA binding inhibitors, counter-screen for MBD2 inhibitor project, biochemical, TR-FRET, human UHRF1 (AID 720530);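 also: UHRF1 SRA domain binding a labeled hemimethylated CpG hairpin DNA; 0% = vehicle only and 100% = reference inhibitor with vehicle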
Conditions: UHRF1 binding to methylated oligonucleotide, at 4.4 µM, active compounds read high

Chain of E3 ubiquitin-protein ligase UHRF1 (Homo sapiens) (Q96T88 whole entry, looked up, the tested form may be a part): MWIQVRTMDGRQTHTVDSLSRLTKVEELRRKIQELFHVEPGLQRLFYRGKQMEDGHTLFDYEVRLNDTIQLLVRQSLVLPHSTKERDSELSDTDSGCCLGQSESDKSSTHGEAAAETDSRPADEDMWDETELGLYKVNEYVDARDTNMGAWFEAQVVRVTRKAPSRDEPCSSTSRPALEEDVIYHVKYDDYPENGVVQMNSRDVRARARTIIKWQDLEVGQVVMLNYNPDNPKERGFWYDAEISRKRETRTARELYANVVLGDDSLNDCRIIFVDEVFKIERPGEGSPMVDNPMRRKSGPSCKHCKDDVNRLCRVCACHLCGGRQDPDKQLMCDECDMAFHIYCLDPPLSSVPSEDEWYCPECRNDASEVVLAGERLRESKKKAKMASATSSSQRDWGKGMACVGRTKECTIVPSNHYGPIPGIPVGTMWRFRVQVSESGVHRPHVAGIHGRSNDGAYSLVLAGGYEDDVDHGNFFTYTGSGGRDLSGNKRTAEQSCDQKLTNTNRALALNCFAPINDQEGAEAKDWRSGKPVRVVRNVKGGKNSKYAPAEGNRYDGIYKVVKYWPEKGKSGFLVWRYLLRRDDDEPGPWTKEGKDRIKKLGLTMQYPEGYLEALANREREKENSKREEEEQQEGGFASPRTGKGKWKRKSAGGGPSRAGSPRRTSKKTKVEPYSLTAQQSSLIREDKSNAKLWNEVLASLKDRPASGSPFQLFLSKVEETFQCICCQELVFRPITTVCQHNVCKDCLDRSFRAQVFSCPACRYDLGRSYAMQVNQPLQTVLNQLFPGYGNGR

SMILES	inhibition
Cc1c(C=O)n(C)n(-c2ccccc2)c1=O	0.66%
Nc1ccccc1C(=O)NC1CCCCNC1=O (stereo not given)	4.32%
COC(=O)c1cccc(NC(=O)c2cccc(N3C(=O)CCC3=O)c2)c1	6.97%
COc1ccc2[nH]c3c(C)c4cc[n+](C)cc4c(C)c3c2c1	94.4% (active)
CCOC(=O)c1ccc(-n2c(CCC(=O)O)ccc2-c2ccccc2)cc1	7.24%
CCOc1ccc(S(=O)(=O)N2CCC(c3ccccc3)CC2)cc1C(=O)O	0.13%
Cc1cc(C)c2nc3nc(C)cc(C)c3c(N)c2c1	46.3% (active)
C=CC1=C(C(=O)O)N2C(=O)[C@@H](NC(=O)/C(=N\OCC(=O)O)c3csc(N)n3)[C@H]2SC1	106% (active)
COc1ccc(-n2cc(-c3ccccc3)c3c(=S)nc[nH]c32)cc1	-1.36%
O=c1ccc2c(-c3ccccc3S(=O)(=O)O)c3ccc(O)c(O)c3oc-2c1O	73.8% (active)
O=C(CC1CCCCC1)Nc1c2c(nn1-c1ccc(F)cc1)CS(=O)(=O)C2	5.19%
COc1ccccc1C(=O)NNC(=O)CCN1C(=O)/C(=C\c2ccccc2)SC1=S	7.6%
Cc1cccc(NC(=O)C[C@H]2CC[C@H]3[C@@H](COc4ccc(NC(=O)Nc5ccccc5)cc4C(=O)N3C)O2)c1	0.48%
COC(=O)c1ccc2nc(-c3cccc(Br)c3)c(Cc3ccc(OC)cc3C)n2c1	12.2%
COC(=O)[C@]12C[C@H](CC(=O)NCCC(C)C)C(=O)N(CCc3ccc(OC)c(OC)c3)C1=C[C@H](C(C)(C)C)O[C@@H]2C	7.24%
COc1ccc(CNC(=O)c2c[nH]c3c(OC)cc(OC)cc3c2=O)cc1	5.78%
CCN(CC)CCOc1ccc2c(c1)C(=NNC(=O)c1ccccn1)c1cc(OCCN(CC)CC)ccc1-2	108% (active)
COC(=O)c1c(NC(=O)c2ccc(S(=O)(=O)N3CCOCC3)cc2)sc2c1CCN(C(C)C)C2	29.1% (active)
COc1nc(N(C)C)nc(N2CC(=O)N(CCNS(=O)(=O)c3ccc(C)cc3)C2=N)n1	6.8%
Cc1ccc(Cc2cnc(N)s2)o1	7.64%
CCOC(=O)CCP(=O)(O)C(O)(c1ccccc1)c1ccccc1	4.07%
Brc1ccc(-c2n(-c3ccccn3)c3ccccc3[n+]2-c2ccccn2)cc1	22.7% (active)
CN(C)CCNC(=O)c1ccc(Cl)c2cc3ccccc3nc12	39.7% (active)
C=CCN1C(=O)c2ccc(C(=O)N3CCC(C(=O)OCC)CC3)cc2C1=O	4.16%
CCOc1ccc(N(CC(=O)NCCOc2ccccc2OC)S(=O)(=O)c2ccccc2)cc1	11%
COC(=O)c1ccc2nc(C3CCCCC3)c(Cc3cccc(F)c3)n2c1	5.68%
C=CCN(C(=O)[C@@H](CCCC)[C@@H](O)c1ccc(Cl)cc1)c1ccccc1	6.35%
CC(C)Oc1ccc(C2NC(=O)NC2=O)cc1 (stereo not given)	6.8%

SMILES	inhibition
CCOC(=O)C1C(=O)OC2(CCCC2)C1C(=O)OCC (stereo not given)	1.98%
CCOc1ccc(NC(=O)c2cc(C)nc3ccccc23)cc1	3.69%
COc1ccc(OCc2cc(C(=O)NCC3(C)COC3)no2)c(Cl)c1	2.8%
Cc1cccc(CN2CCN(C3CN(Cc4cn(Cc5cc(C)cc(C)c5)nn4)S(=O)(=O)C3)CC2)c1 (stereo not given)	9.39%
C=CCn1c(=S)[nH]c2scc(-c3ccco3)c2c1=O	47.7% (active)
CN(C(=O)COC(=O)c1cc(-c2ccco2)nc2ccccc12)C1CCS(=O)(=O)C1 (stereo not given)	35.3% (active)
CN(C)[C@@H]1C(=O)C(C(N)=O)=C(O)[C@@]2(O)C(=O)C3=C(O)c4c(O)ccc(Cl)c4[C@@H](O)[C@H]3C[C@@H]12	12.2%
CNC(=O)C[C@H]1C(=O)N(c2ccc(OC)cc2)C[C@@H]1Cc1ccccc1	5.54%
CC(=O)c1ccccc1NC(=O)COC(=O)C1COc2ccccc2O1 (stereo not given)	2.18%
Cc1ccc(-c2ccnc3nc(Sc4ncc(C(F)(F)F)cc4Cl)nn23)cc1	8.79%
CO/N=C(/CS(=O)(=O)c1ccc(Br)cc1)c1ccc(OC)cc1	5.83%
Cc1c(NS(=O)(=O)c2cc(C(=O)NCCc3ccc(F)cc3)cc(Cl)c2Cl)c(=O)n(-c2ccccc2)n1C	3.95%
Cc1ccc(C)c(NC(=O)c2ccc(OC(=O)c3ccco3)cc2)c1	8.96%
CCOc1cc(-c2noc(CCCC(=O)NC3CCCCC3)n2)ccc1OC	4.27%
CCOc1ccc(-n2c(SCC(=O)Nc3ccc(OC)cc3)nc3sc4c(c3c2=O)CCN(C)C4)cc1	6.75%
COC(=O)c1cn(C)c2ccc(S(=O)(=O)N3CC(C)CC(C)C3)cc2c1=O (stereo not given)	14.2%
CC(C)c1nc(CNC(=O)CC2C(=O)NCCN2Cc2cccc(F)c2F)cs1 (stereo not given)	9.89%
CCOC(=O)c1sc(NC(=O)CCN2CCOCC2)c(C(=O)OCC)c1C	-14.4%
COc1ccc(COC[C@H](CC(C)C)N2CCN(C(=O)c3cccc(C(F)(F)F)c3)CCC2=O)cc1	8.9%
C=C1c2c(Cl)ccc(O)c2C(O)=C2C(=O)[C@]3(O)C(O)=C(C(N)=O)C(=O)[C@@H](N(C)C)[C@@H]3[C@@H](O)C12 (stereo not given in full)	19.2%
COC(=O)c1ccc(CSc2nncn2N)cc1	9.29%
CCOc1cc(N2CCOCC2)c(OCC)cc1NC(=O)c1cc(C)nc2ccccc12	7.08%
Cc1ccc(C(=O)Nc2ccc3c(c2)OCO3)cc1S(=O)(=O)N1CCCCC1	4.99%
Cc1ccccc1NC(=O)CN1C(=O)N/C(=C\c2cccn2-c2cccc(C(=O)O)c2)C1=O	56.5% (active)
c1ccc2cc3c(NCCN4CCOCC4)ccnc3cc2c1	21.8% (active)
COc1ccc2c(c1)c(=Cc1ccc(N(C)C)cc1)c1cc(-c3ccccc3)[n+](C)n12	83.9% (active)
O=C(c1n[nH]c2c1CCC2)N1CCCC(Nc2cccc(F)c2)C1 (stereo not given)	6.16%
